# Laboratory results: PubChem BioAssay (NCATS)
# Values joined by “and” are separate entries in the source; they are usually repeats but may differ in a detail not shown here. Equal values may be shown once. Records with an inconclusive call do not appear. Unmarked numbers belong to inactive results. Active and inactive are the calls of the source. Calls come from the whole dose curve; as a rule, active = well fitted curve in the direction sought with a large enough effect; inconclusive = small, poorly fitted or top-dose-only effect, or another doubt; inactive = no such curve, though single readings can be large; an effect the other way counts as inactive or inconclusive. Peptide text beside a SMILES is read from it. * marks the point of attachment. Cbz = O=C(OCc1ccccc1)*
# Columns and labels:
# [1] = Viability qHTS for spleen associated tyrosine kinase inhibitor (SYKi) naive MV4-11 cells (AID 1963823); note: nearly all actives have a fitted effect of over 40% in size
# Procedure, shortened: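 SYK inhibitor-naive MV4-11 cells, 500 per well, exposed to compounds for 72 hr at 37 C, 5% CO2. Viability read as CellTiter-Glo luminescence after 10 min at room temperature.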
# [2] = Viability qHTS for spleen associated tyrosine kinase inhibitor (SYKi) drug resistant MV4-11 cells (AID 1963824); note: nearly all actives have a fitted effect of over 35% in size
# Procedure, shortened: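 SYK inhibitor-resistant MV4-11 AML cells, 500 per well, added to predispensed compounds and incubated 72 hr at 37 C, 5% CO2. Viability measured by CellTiter-Glo luminescence after 10 min at room temperature.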
# [3] = Quantitative highthroughput screen to assess conditional lethalithy of NOMO1 cells grown in RPMI1640 with untreated serum (RPMI+s) (AID 1963876); note: nearly all actives have a fitted effect of over 35% in size;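 for Viability: 100% = DMSO wells and 0% = empty wells without cells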
# Procedure, shortened: (§1)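 Each medium arm—HPLM with 10% dialyzed FBS, or RPMI1640 with 5 mM glucose and 10% untreated or dialyzed FBS—was screened against an 11-point, 3-fold compound titration for 48 h at 37 °C, with CellTiter-Glo luminescence as endpoint.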
# [4] = Quantitative highthroughput screen to assess conditional lethalithy of NOMO1 cells grown in RPMI1640 with dialyzed fetal bovine serum (RPMI+ds) (AID 1963877); note: nearly all actives have a fitted effect of over 30% in size;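 for Viability: series mostly up to about 46 µM; 100% = DMSO control wells and 0% = empty wells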
# Procedure, shortened: as §1
# [5] = Quantitative highthroughput screen to assess conditional lethalithy of NOMO1 cells grown in Human Plasma-Like Medium with dialyzed fetal bovine serum (HPLM+ds) (AID 1963878); note: nearly all actives have a fitted effect of over 35% in size;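 for Viability: 100% = DMSO wells and 0% = empty wells on each plate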
# Procedure, shortened: as §1
# [6] = Quantitative highthroughput screen to assess conditional lethalithy of P12 Ichikawa cells grown in Human Plasma-Like Medium with dialyzed fetal bovine serum (HPLM+ds) (AID 1963879); conditions: Potency: viability; note: nearly all actives have a fitted effect of over 35% in size; for Viability: series mostly up to about 46 µM
# Procedure, shortened: as §1
# [7] = Quantitative highthroughput screen to assess conditional lethalithy of P12 Ichikawa cells grown in RPMI1640 with dialyzed fetal bovine serum (RPMI+ds) (AID 1963880); conditions: Potency: P12-Ichikawa viability; note: nearly all actives have a fitted effect of over 35% in size;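 for Viability: 100% = DMSO wells and 0% = empty wells on each plate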
# Procedure, shortened: as §1
# [8] = Quantitative highthroughput screen to assess conditional lethalithy of P12 Ichikawa cells grown in RPMI1640 with untreated serum (RPMI+s) (AID 1963881); conditions: Potency: viability; note: nearly all actives have a fitted effect of over 35% in size;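 for Viability: series mostly up to about 46 µM; 100% = DMSO wells and 0% = empty wells without cells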
# Procedure, shortened: as §1
# [9] = Quantitative highthroughput screen to assess conditional lethalithy of SEM cells grown in Human Plasma-Like Medium with dialyzed fetal bovine serum (HPLM+ds) (AID 1963882); note: nearly all actives have a fitted effect of over 35% in size; for Viability: series mostly up to about 46 µM
# Procedure, shortened: as §1
# [10] = Quantitative highthroughput screen to assess conditional lethalithy of SEM cells grown in RPMI1640 with unreated serum (RPMI+s) (AID 1963883); note: nearly all actives have a fitted effect of over 35% in size;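 for Viability: 100% = DMSO wells and 0% = empty wells without cells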
# Procedure, shortened: as §1
# [11] = Quantitative highthroughput screen to assess conditional lethalithy of SEM cells grown in RPMI1640 with dialyzed fetal bovine serum (RPMI+ds) (AID 1963884); note: nearly all actives have a fitted effect of over 35% in size;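 for Viability: series mostly up to about 46 µM; 100% = DMSO control wells and 0% = empty wells without cells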
# Procedure, shortened: as §1
# [12] = Cellular viability qHTS for adrenocortical cancer (ACC) cell line SW-13 (AID 1963989); conditions: SW-13 ACC cells viability, CellTiter-Glo, 48 h; activity (max response): stronger effect = lower value; note: nearly all actives have a fitted effect of over 65% in size;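 for activity (max response): cells grown in serum-free medium with ITS supplement; % is set by controls: 0 for no effect and ±100 for the full control effect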
# Procedure, shortened: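 SW-13 cells in ITS-supplemented serum-free DMEM were plated overnight, then exposed for 48 h at 37C to compound titrations (up to 46 uM final). Viability was read by CellTiter-Glo luminescence; four-parameter logistic fits gave IC50 and efficacy.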
# [13] = Cellular viability qHTS for adrenocortical cancer (ACC) cell line NCI-H295R (AID 1963990); note: nearly all actives have a fitted effect of over 60% in size
# Procedure, shortened: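 Luminescent ATP read-out (CellTiter-Glo, 20 min RT) after 48 h drug exposure of NCI-H295R cells; a titration up to 46 uM final. Data normalized to doxorubicin (100% inhibition) and DMSO (0%); 4-parameter fit gives IC50, max response.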
# Potency is the fitted concentration of half-maximal effect.
SMILES,Potency [1],Potency [2],Potency [3],Potency [4],Potency [5],Potency [6],Potency [7],Potency [8],Potency [9],Potency [10],Potency [11],activity (max response) [12],Potency [12],Potency [13]
NC(=O)c1noc([C@H](CCCC2CCCCC2)CC(=O)NO)n1,8.2 µM (active),4.17 µM (active),16.6 µM (active),23.5 µM (active),18.7 µM (active),23.5 µM (active),18.7 µM (active),18.7 µM (active),18.7 µM (active),16.6 µM (active),18.7 µM (active),,,
Cc1ncc(CCCN(C)C)cc1Nc1ncc2c(n1)-c1ccc(C(F)(F)F)cc1NC(=S)C2,0.0517 µM (active),0.0206 µM (active),,,,,,,,,,,,
C[N+]1(C)[C@@H]2C[C@@H](OC(=O)C(O)(c3cccs3)c3cccs3)C[C@H]1[C@@H]1O[C@@H]12,inactive,inactive,inactive,inactive,inactive,inactive,inactive,inactive,inactive,inactive,inactive,,,
CCOc1cc2c(c(F)c1OCC)C(=N)N(CC(=O)c1cc(N3CCOCC3)c(OC)c(C(C)(C)C)c1)C2,9.2 µM (active),18.4 µM (active) and 4.68 µM (active),inactive,inactive,inactive,inactive,inactive,inactive,,,,,,
COc1ccc(C2CC(c3ccccc3)=NN2c2ccc(S(N)(=O)=O)cc2)cc1 (stereo not drawn),20.9 µM (active),18.6 µM (active),4.18 µM (active),4.18 µM (active),2.64 µM (active),6.62 µM (active),3.72 µM (active),4.18 µM (active),2.35 µM (active),1.18 µM (active),,,,
COc1ccc(Cn2ccc3ccc(C(=O)NO)cc32)cc1,14.8 µM (active),20.6 µM (active) and 18.6 µM (active),inactive,,,,,,,,,,,
COc1cc(C(O)C2COC(c3ccc(OC4OC(CO)C(O)C(O)C4O)c(OC)c3)C2CO)ccc1O (stereo not drawn),4.47 µM (active),inactive,,,,,,,,,,,,
C/C=C(\C)C(=O)O[C@H]1C=CC(=O)O[C@H]1/C=C/[C@H](O)[C@@H](C)O,9.2 µM (active),7.31 µM (active),,,,,,,,,,,,
C[C@H]1[C@H](/C=C/c2ccc(-c3ccccc3C#N)cn2)[C@@H]2[C@@H](C)OC(=O)[C@@H]2C[C@@H]1C,8.2 µM (active),7.31 µM (active),,,,,,,,,,,,
CC(C)(O)c1ccn2c(-c3ccc(F)c(-c4ccc(F)cc4C#N)c3)cnc2c1F,9.2 µM (active),8.2 µM (active),,,,,,,,,,,,
CNC1CN(c2ccc3c(=O)c(C(=O)O)cn(-c4nccs4)c3n2)CC1OC (stereo not drawn),0.422 µM (active),0.376 µM (active),,,,,,,,,,,,
COCCNCCCn1c(C(=O)CF)c(-c2ccc(C)cc2)c2c(N)ncnc21,4.17 µM (active),6.61 µM (active),inactive,inactive,inactive,inactive,inactive,inactive,11.8 µM (active),0.166 µM (active),0.743 µM (active),,,
CC(C)(Cc1nc(-c2ccc(O)cn2)no1)C(=O)NC1=C(C(=O)O)CCCC1,inactive,inactive,,,,,,,,,,,,
COc1cc2c(cc1OC)-c1[nH]nc(Nc3cccc(F)c3)c1C2,0.082 µM (active),0.0731 µM (active),,,,,,,,,,,,
CC(C)(C#N)c1ccc(N2C(=O)OCc3cnc4ccc(-c5cnc6ccccc6c5)cc4c32)cc1,1.03 µM (active),1.46 µM (active),,,,,,,,,,,,
Nc1nc(OC(c2ccc(-c3cccc(F)c3)cc2)C(F)(F)F)cc(-c2ccc(C[C@H](N)C(=O)O)cc2)n1 (stereo partly drawn),18.6 µM (active),18.6 µM (active),,,,,,,,,,,,
COc1nc(C)cnc1NS(=O)(=O)c1cccnc1-c1ccc(-c2nnco2)cc1,inactive,inactive,inactive,inactive,inactive,inactive,inactive,inactive,inactive,inactive,inactive,3.93%,,
COc1cc(/C=C/C(=O)OC(C)(C)C(OC2OC(CO)C(O)C(O)C2O)C(=O)OCc2ccc(OC3OC(CO)C(O)C(O)C3O)cc2)ccc1O (stereo not drawn),inactive,inactive,,,,,,,,,,,,
CC(C)(C)OC(=O)Nc1ccc(-c2cc(C(=O)NCCCCCCC(=O)NO)no2)cc1,1.48 µM (active),1.48 µM (active),8.33 µM (active),9.35 µM (active),8.33 µM (active),2.64 µM (active),1.05 µM (active),2.35 µM (active),3.72 µM (active),1.48 µM (active),1.32 µM (active),,15.8 µM (active),2.82 µM (active)
Cc1ccc(-c2ncn(-c3ccc(Nc4nccc(-c5cccc(N6CCOCC6)c5)n4)cc3)n2)cn1,2.35 µM (active),2.35 µM (active),0.372 µM (active),0.372 µM (active),0.296 µM (active),0.296 µM (active),0.372 µM (active),0.296 µM (active),0.235 µM (active),0.118 µM (active),0.148 µM (active),11.5%,,
CCCCCN(CCC12CC3CC(CC(C3)C1)C2)C(=O)NCCCc1ccncc1,8.33 µM (active),7.42 µM (active),inactive,inactive,inactive,inactive,inactive,inactive,inactive,inactive,inactive,-15.8%,,inactive
O=C(c1cncc(Br)c1)N1CCC(N2CCCC2)CC1,inactive,inactive,inactive,inactive,inactive,inactive,inactive,inactive,inactive,inactive,inactive,1.51%,,inactive
Cc1cccc(CN2CCN(C(c3ccccc3)c3ccc(Cl)cc3)CC2)c1 (stereo not drawn),20.9 µM (active),11.9 µM (active) and 26.3 µM (active),inactive,inactive,inactive,inactive,inactive,inactive,inactive,inactive,inactive,,3.26 µM (active) and 28.2 µM (active),
COc1ccc(C[C@@H](C)[C@@H](C)Cc2ccc(OC)c(OC)c2)cc1OC,6.61 µM (active),11.8 µM (active),2.35 µM (active),2.64 µM (active),0.833 µM (active),2.35 µM (active),2.35 µM (active),2.35 µM (active),2.64 µM (active),2.64 µM (active),2.64 µM (active),-32.2%,,
COC(=O)Nc1ccc(-c2nc(N3CCOCC3)c3cnn(C4CCN(Cc5cccnc5)CC4)c3n2)cc1,0.517 µM (active),0.58 µM (active),4.69 µM (active),1.87 µM (active),1.05 µM (active),5.9 µM (active),1.48 µM (active),0.469 µM (active),0.662 µM (active),0.296 µM (active),0.372 µM (active),,12.6 µM (active),
COc1ccc(F)c(F)c1C(=O)c1cnc(NC2CCN(S(C)(=O)=O)CC2)nc1N,0.651 µM (active),580 nM (active) and 742 nM (active),4.69 µM (active),6.62 µM (active),4.18 µM (active),20.9 µM (active),11.8 µM (active),11.8 µM (active),4.69 µM (active),4.18 µM (active),5.9 µM (active),,3.55 µM (active),
O=C(O)c1cc(=O)[nH]c(=O)[nH]1,inactive,inactive,inactive,inactive,inactive,inactive,inactive,inactive,inactive,inactive,inactive,-4.98%,,inactive
CC(C)C[C@@H](C=O)NC(=O)[C@H](CC(C)C)NC(=O)[C@H](CC(C)C)NC(=O)OCc1ccccc1 (Cbz-Leu-Leu-Leu-aldehyde),0.833 µM (active),1.05 µM (active),0.743 µM (active),2.09 µM (active),1.48 µM (active),2.96 µM (active),2.64 µM (active),1.18 µM (active),0.662 µM (active),0.332 µM (active),0.743 µM (active),,0.794 µM (active),1.26 µM (active)
